Screening results: PubChem, National Center for Advancing Translational Sciences (NCATS)
Hits are enriched below; roughly 4.3% of the tested compounds scored in any of these assays.
DRD3 agonist: activates the human D3 dopamine receptor | D3R DiscoveRx beta-arrestin cells, luminescence, 90 min | 410,000 compounds, 0.58% hits | P35462 | max activation, % | AID 652048; in the data active = max activation above about 30%
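Agonist mode: compounds and dopamine controls were applied to plated cells for 90 min at 37 degrees C after an overnight attachment at 1500 cells/well. Luminescent read-out followed 30 - 60 minutes at room temperature with DiscoveRx detection reagent.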
GLP-1R inv ag: inverse agonists of human GLP-1 receptor; P43220; HEK293 GLP-1R CRE-luciferase, luminescence, 24 h; GLP-1R form is constitutively active; Potency, µM (titrated, usually from 38.3 µM), most hits filed as inhibitors; 410,000 compounds, 1.6% hits; note: nearly all actives have a fitted effect of over 55% in size
Target sequence (P43220 whole entry, looked up): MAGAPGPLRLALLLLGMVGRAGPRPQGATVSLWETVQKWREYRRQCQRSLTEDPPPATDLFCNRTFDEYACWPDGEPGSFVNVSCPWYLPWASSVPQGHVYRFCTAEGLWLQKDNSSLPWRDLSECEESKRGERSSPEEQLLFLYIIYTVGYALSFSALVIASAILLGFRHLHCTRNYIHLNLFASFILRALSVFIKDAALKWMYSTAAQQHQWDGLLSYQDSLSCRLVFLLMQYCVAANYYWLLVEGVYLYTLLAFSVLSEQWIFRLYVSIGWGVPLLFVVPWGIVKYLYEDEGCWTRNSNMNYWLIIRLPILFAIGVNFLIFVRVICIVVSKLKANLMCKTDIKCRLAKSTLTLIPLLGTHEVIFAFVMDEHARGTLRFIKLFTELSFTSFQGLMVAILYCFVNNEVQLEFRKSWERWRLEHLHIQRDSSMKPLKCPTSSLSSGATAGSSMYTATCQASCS
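Using stably transfected HEK293 (constitutively active GLP-1R, cAMP-luciferase reporter), compounds were incubated 24 hr and luciferase measured by luminescence.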
GLP-1R agonist: agonists of human GLP-1 receptor. HEK293 GLP-1R CRE-luciferase, luminescence, 4-6 h; cells express a hypersensitive GLP-1R form. 380,000 compounds, 0.007% hits. Potency, µM (titrated, usually from 45.6 µM), most hits filed as activators. AID 624172
D3 antag: D3 dopamine receptor (human) antagonism. 360,000 compounds, 2.5% hits. max response, negative = inhibition, %. D3R cells, DiscoveRx beta-arrestin luminescence, antagonist mode; hits give low values; in the data active = max response below about -50%; inconclusive = no clear call, values can overlap the other calls
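Cells expressing the human receptor were seeded at 1500 cells/well, incubated overnight at 37 degrees C in 5% CO2, then exposed to library compounds with dopamine controls for 90 minutes at 37 degrees C before luminescent detection.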
Large screens that a line does not name were inactive. Unless noted, calls come from the whole dose curve; as a rule, active = well fitted curve in the direction sought with a large enough effect; inconclusive = small, poorly fitted or top-dose-only effect, or another doubt; inactive = no such curve, though single readings can be large; an effect the other way counts as inactive or inconclusive.

CC1CC(C)CN(C(=O)C(C)N2CCN(S(=O)(=O)c3ccc(C(F)(F)F)cc3)CC2)C1 (centres undefined)	GLP-1R inv ag 10µM
CCC12CN3CC(CC)(CN(C1)C3c1cccc(OC)c1O)C2=O (centres undefined)	none (no result: GLP-1R agonist, D3 antag)
COc1cc(NC(=O)CC(C)S(=O)(=O)c2cc3c4c(c2)CCN4C(=O)CC3)cc(OC)c1 (centres undefined)	none (no result: GLP-1R agonist, D3 antag)
Cc1nc([N+](=O)[O-])cn1-c1ccc([N+](=O)[O-])cc1	none (no result: GLP-1R inv ag, D3 antag)
CCC(C)NC(=O)c1ccccc1NC(=O)C(C)N(c1ccccc1)S(C)(=O)=O (centres undefined)	none
CC(/C=N/NC(=O)c1cc(-c2ccc(C)s2)[nH]n1)=C\c1ccccc1	GLP-1R inv ag inconclusive
CC1(C)CC(=O)c2cc(C(=O)NNc3ccccc3)c(=O)n(-c3ccccc3)c2C1	GLP-1R inv ag 1µM
COc1ccccc1/C=C/CN1CCN(Cc2ccc(C)o2)C(CCO)C1 (centres undefined)	GLP-1R inv ag inconclusive, D3 antag -77
CC1CCCN(S(=O)(=O)c2cnc[nH]2)C1 (centres undefined)	DRD3 agonist 33
Cc1ccc(-c2nc3nc(C)cc(Nc4ccccc4O)n3n2)cc1	none (no result: D3 antag)
C/C(=N\Nc1nc(N2CCCCC2)nc(N2CCOCC2)n1)c1ccccc1O	GLP-1R inv ag 2.51µM
CSc1ccccc1NC(=O)C1(C)CCN1C(=O)CCC1CCCC1 (centres undefined)	GLP-1R inv ag inconclusive
Cc1ccc(C2CC(=O)Nc3c2c(C)nn3-c2nc(C)cc(C)n2)c(C)c1 (centres undefined)	none (no result: GLP-1R agonist, D3 antag)
COC(=O)c1c(SC)nc2ccccc2c1OCc1ccc(C)cc1	DRD3 agonist 40.4, GLP-1R inv ag inconclusive (no result: GLP-1R agonist, D3 antag)
CN1CCN(C2=Nc3ccccc3Sc3ccc(Cl)cc32)CC1	none (no result: GLP-1R inv ag, D3 antag)
O=C(CSc1nnc(CNC(=O)c2cccc(F)c2)n1-c1ccccc1)Nc1ccccc1F	none (no result: GLP-1R agonist, D3 antag)
CN(C)S(=O)(=O)Oc1cccc(C(=O)Nc2ccc(Cl)c(Cl)c2)c1	GLP-1R inv ag inconclusive, D3 antag -52.9
Cc1c(NC(=O)c2ccc(CN3CCc4ccccc4C3)cc2)c(=O)n(-c2ccccc2)n1C	D3 antag -79.0
CCOc1ccc(NC(=O)CSC2=Nc3ccccc3C3=NC(CC(=O)NCc4cccs4)C(=O)N23)cc1 (centres undefined)	GLP-1R inv ag inconclusive (no result: GLP-1R agonist, D3 antag)
COc1ccc(S(=O)(=O)N2CC3CCCN3c3ccc(C(F)(F)F)cc32)cc1 (centres undefined)	none
COc1ccc(-c2[nH]ncc2CN2CCN(Cc3cccs3)CC2)cc1F	D3 antag inconclusive
N#CCCOC1(C#CCN2CCCC2)CCCCC1	D3 antag -88
CN(Cc1ccccc1)c1nc(-c2ccc([N+](=O)[O-])cc2)nc2ccccc12	D3 antag -54
COc1ccc(OC)c(CNC(=O)CSc2c3c(nc4cc(Cl)ccc24)CCCC3)c1	none (no result: GLP-1R agonist, D3 antag)
O=C(Nc1ccc(S(=O)(=O)N2CCCC2)cc1)c1ccc(CN2CCc3ccccc3C2)cc1	GLP-1R inv ag inconclusive, D3 antag inconclusive
O=C(COC(=O)c1cccnc1Cl)NCCC1=CCCCC1	none
COc1ccccc1OCCOCCN1CCCC1	none
COc1ccc(N=Cc2c(O)n(-c3cccc(C)n3)c(=O)c3ccccc23)cc1	none
CCOC(=O)CNC(=O)N1CCCC(C(=O)c2ccc3c(c2)OCO3)C1 (centres undefined)	none
Cc1cccc(NC(=O)CSc2nc(C)c(CC(=O)c3ccc(Br)cc3)c(C)c2C#N)c1C	D3 antag -53
COc1ccc(CNCCC(c2ccc(F)cc2)c2ccc(OC(C)C)cc2)cc1OC (centres undefined)	GLP-1R inv ag 4µM
CCOC(=O)COc1c(OC)cc(Cl)cc1C1Nc2ccccc2C(=O)N1c1ccccc1 (centres undefined)	GLP-1R inv ag inconclusive, D3 antag -59
COc1cccc(NC(=O)c2ccc(CN3CCc4ccccc4C3)cc2)c1	GLP-1R inv ag inconclusive, D3 antag -101.7
O=C(COc1ccccc1-c1nc(-c2ccccc2)no1)Nc1ccccc1[N+](=O)[O-]	none (no result: GLP-1R agonist, D3 antag)
C/C(=N\NC(=S)NCc1ccccc1)c1ccc2ccccc2c1	GLP-1R inv ag inconclusive
COC(=O)NC(=S)Nc1ccc(Oc2ccc(Cl)cc2Cl)c(Cl)c1	GLP-1R inv ag inconclusive, D3 antag -64.8
